Laboratory results published in PubChem BioAssay (NCATS).
Records with an inconclusive call do not appear. A call without a number means that no potency is given here. Calls of active or inactive are those of the source. Calls follow the shape of the dose curve; as a rule, active = well fitted inhibition curve with a large enough effect; inconclusive = small, poorly fitted or top-dose-only effect; inactive = no such curve, though single readings can be large or run the other way.

Assay: Primary qHTS for inhibitors of nuclear receptor binding SET domain protein 2 (NSD2) in an RCH-ACV wild type WT cells (2C) (AID 1645877); also: nearly all actives have a fitted effect of over 70% in size
Details: RCH-ACV (leukaemia line) NSD2 WT (2C) viability, CellTiter-Glo, 72 h; series mostly up to 44.9 µM
Potency is read from the fitted curve at half-maximal effect.

| Compound | Potency |
| --- | --- |
| O=C1OC(c2ccc(O)c(S(=O)(=O)O)c2)(c2ccc(O)c(S(=O)(=O)O)c2)c2c(Br)c(Br)c(Br)c(Br)c21 | inactive |
| CC(Cc1ccccc1)NCCn1cnc2c1c(=O)n(C)c(=O)n2C (stereo unspecified) | inactive |
| C[C@]12CC[C@@H]3c4ccc(OC(=O)N(CCCl)CCCl)cc4CC[C@H]3[C@@H]1CC[C@@H]2OP(=O)(O)O | inactive |
| COc1ccc2c3c1O[C@H]1[C@H](O)CC[C@H]4[C@@H](C2)N(C)CC[C@@]341 | inactive |
| Clc1ccccc1N1CCNCC1 | inactive |
| CN1C(=O)NC(=O)C(C)(C2=CCCCC2)C1=O (stereo unspecified) | inactive |
| CC(C)(C)NCC(O)c1cc(Cl)c(N)c(C(F)(F)F)c1 (stereo unspecified) | inactive |
| COP(=S)(OC)Oc1cc(Cl)c(Cl)cc1Cl | inactive |
| CCC(C)C(C)(COC(N)=O)COC(N)=O (stereo unspecified) | inactive |
| Nc1ccc([As](=O)(O)O)cc1 | inactive |
| CCC1(c2ccc(N)cc2)CCC(=O)NC1=O (stereo unspecified) | inactive |
| COc1cccc([C@@]2(O)CCCC[C@@H]2CN(C)C)c1 | inactive |
| COc1c2c(cc3c1OCO3)CCN(C)C2 | inactive |
| c1ccc(N2CCNCC2)cc1 | inactive |
| CC(C)C[C@H](CN)CC(=O)O | inactive |
| CC(C)c1c(CN(C)C(C)Cc2ccccc2)n(C)n(-c2ccccc2)c1=O (stereo unspecified) | inactive |

| Compound | Potency |
| --- | --- |
| C=C(C)[C@H]1CN[C@H](C(=O)O)[C@H]1CC(=O)O | inactive |
| CCC1(CC)C(=O)C=CNC1=O | inactive |
| O=P1(N(CCCl)CCCl)NCCCO1 (stereo unspecified) | inactive |
| COC1CC(=C(c2cccs2)c2cccs2)C[N+](C)(C)C1 (stereo unspecified) | 15 µM (active) |
| CCOC(=O)CC(SP(=S)(OC)OC)C(=O)OCC (stereo unspecified) | inactive |
| CN1CCC(O)(c2ccc(F)cc2)C(C(=O)c2ccc(F)cc2)C1 (stereo unspecified) | inactive |
| CCOP(=S)(OCC)Oc1ccc2c(C)c(Cl)c(=O)oc2c1 | 6.68 µM (active) |
| CN(C)CCc1c[nH]c2cccc(OP(=O)(O)O)c12 | inactive |
| CN1C(=O)CCS(=O)(=O)C1c1ccc(Cl)cc1 (stereo unspecified) | inactive |
| CCCCCCCCCC(=O)O[C@H]1CC[C@H]2[C@@H]3CCC4=CC(=O)CC[C@@H]4[C@H]3CC[C@]12C | inactive |
| CCC(CC)(CNC(=O)CCCO)c1cccc(OC)c1 | inactive |
| CNC(C)(C)Cc1ccccc1 | inactive |
| Nc1ccccc1 | inactive |
| CC(=O)OCC1=C(C(=O)O)N2C(=O)[C@@H](N)[C@H]2SC1 | inactive |
| C[C@H](N)C(=O)c1ccccc1 | inactive |
